Measured values taken from PubChem BioAssay (NCI).
About 79,000 compounds went through this panel and 15% of them were active in at least one assay; those are over-represented in the sample as a whole. A number with no mark means an inactive call. Active and inactive are the calls of the source. Rule as the data show it: active = growth inhibition above about 70%; inactive = the rest.

How the values were obtained:
[1] = NCI Yeast Anticancer Drug Screen. Data for the rad50 strain (AID 155);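 also: 0% = growth of vehicle-only cultures of the same strain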; conditions: S. cerevisiae rad50 strain growth inhibition, stronger effect = higher value
Method in brief: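 Compounds were tested on a yeast strain with an engineered DNA damage repair alteration; the reported value is growth inhibition normalised to vehicle treatment.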

[2] = NCI Yeast Anticancer Drug Screen. Data for the mec2-1 strain (AID 157); conditions: S. cerevisiae mec2-1 strain, stronger effect = higher value
Method in brief: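 mec2-1 yeast strain, carrying an alteration in DNA damage repair or cell cycle control, was exposed to compounds; growth inhibition was measured relative to vehicle-treated controls.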

[3] = NCI Yeast Anticancer Drug Screen. Data for the sgs1 mgt1 strain (AID 161);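 also: 0% = growth of cultures given vehicle only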; conditions: S. cerevisiae sgs1 mgt1 strain, stronger effect = higher value
Method in brief: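 Percent growth inhibition was derived by comparing compound-exposed mutant yeast with vehicle-exposed cultures. The strain carries alterations in DNA damage repair.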

[4] = NCI Yeast Anticancer Drug Screen. Data for the cln2 rad14 strain (AID 165);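 also: 0% = growth equal to vehicle treated cultures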; conditions: S. cerevisiae cln2 rad14 strain, stronger effect = higher value
Method in brief: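 Yeast carrying cln2 and rad14 alterations (cell cycle control and DNA damage repair) were exposed to compounds. Growth inhibition was measured against vehicle-treated controls.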

[5] = NCI Yeast Anticancer Drug Screen. Data for the bub3 strain (AID 167); conditions: S. cerevisiae bub3 mutant strain, stronger effect = higher value
Method in brief: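 Growth of a checkpoint-deficient yeast mutant is measured after compound exposure. Values represent inhibition relative to vehicle.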

[6] = NCI Yeast Anticancer Drug Screen. Data for the mlh1 rad18 strain (AID 175); conditions: S. cerevisiae mlh1 rad18 strain growth inhibition, stronger effect = higher value
Method in brief: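 Growth inhibition of the yeast strain was measured after compound exposure and expressed relative to vehicle-treated controls. The strain carries defined defects in DNA damage repair.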

[7] = at 5.0 µM (retest, dose inferred, filed as 0.5)
[8] = at 50.0 µM (retest, dose inferred, filed as 5.0)

Row | SMILES | growth inhibition [1, 7] | growth inhibition [1, 8] | growth inhibition ([1]; at 50.0 µM) | growth inhibition [2, 7] | growth inhibition [2, 8] | growth inhibition ([2]; at 50.0 µM) | growth inhibition [3, 7] | growth inhibition [3, 8] | growth inhibition ([3]; at 50.0 µM) | growth inhibition [4, 7] | growth inhibition [4, 8] | growth inhibition ([4]; at 50.0 µM) | growth inhibition [5, 7] | growth inhibition [5, 8] | growth inhibition ([5]; at 50.0 µM) | growth inhibition [6, 7] | growth inhibition [6, 8] | growth inhibition ([6]; at 50.0 µM)
1 | CCCCCCCCCc1c(O)c(O)c(CCCCCCCCC)c(CCCCCCCCC)c1CCCCCCCCC | 1% | 27% | 54.9% | -11% | 30% | -5.95% | -10% | 28% | 54.9% | 33% | 55% | 49.9% | -6% | 87% (active) | 55.4% | -6% | 38% | 85.3% (active)
2 | CC(C)C(Br)CC/C(CBr)=C(\Cl)CCl (stereo not drawn) | 24% | 99% (active) | 87% (active) | 21% | 99% (active) | 85.1% (active) | 13% | 99% (active) | 92.5% (active) | 17% | 98% (active) | 90.2% (active) | 30% | 99% (active) | 92.2% (active) | 17% | 99% (active) | 56.4%
3 | COc1ccc(Oc2c(OC)cc(NCCCCCNC(C)C)c3ncccc23)cc1 | 26% | 72% (active) | 91.9% (active) | 13% | 52% | 67.9% | 37% | 85% (active) | 93.7% (active) | 19% | 48% | 57.8% | 29% | 69% | 81% (active) | 19% | 52% | 89.8% (active)
4 | N=C1C(=O)c2ccccc2-c2ccccc21 | -93% | 97% (active) | 96.3% (active) | -25% | 99% (active) | 96.3% (active) | -35% | 98% (active) | 97.3% (active) | -75% | 98% (active) | 91.3% (active) | -20% | 97% (active) | 97% (active) | -86% | 97% (active) | 95.7% (active)
5 | COc1ccc(S)cc1 | 0% | 72% (active) | 78.9% (active) | 3% | 51% | 39.7% | 0% | 89% (active) | 94% (active) | -3% | 80% (active) | 69.5% | 0% | 62% | 76.5% (active) | 2% | 86% (active) | 83.8% (active)
6 | Nc1ccc(C(=O)N/N=C\c2cccc3ccccc23)cc1 | 0% | -2% | 61.8% | -3% | 13% | 60.6% | 0% | 0% | 88.9% (active) | -4% | 3% | 34.4% | 6% | 22% | 50.8% | -1% | 21% | 89.3% (active)
7 | O=[N+]([O-])c1ccc2c(c1)/C(=C/c1ccc(O)cc1)c1ccccc1-2 | 9% | 86% (active) | 88.3% (active) | 1% | 82% (active) | 88.8% (active) | 2% | 82% (active) | 91.3% (active) | -2% | 84% (active) | 86.8% (active) | -2% | 85% (active) | 88.6% (active) | 6% | 83% (active) | 88.8% (active)
8 | Cc1ccc(C(C)(C)C)c(O)c1O | 4% | 98% (active) | 91.2% (active) | -18% | 98% (active) | 91.7% (active) | 1% | 52% | 92.1% (active) | 8% | 98% (active) | 91.8% (active) | -9% | 98% (active) | 91.4% (active) | -25% | 97% (active) | 90.5% (active)
9 | Cc1ccc2c(c1)[n+]([O-])c(N)n[n+]2[O-] | 21% | 61% | 75.7% (active) | 1% | 35% | 48.4% | 17% | 43% | 57.1% | 11% | 47% | 40.2% | -7% | 36% | 43.1% | 20% | 64% | 50.6%
10 | CC1=C(C(=O)Nc2ccccc2)C(c2cc(Cl)cc(Cl)c2)C(C(=O)Nc2ccccc2)=C(C)N1 | 2% | 2% | 87% (active) | 19% | 19% | 85.5% (active) | 11% | 11% | 83% (active) | 5% | 5% | 63.1% | -11% | -11% | 63.4% | -4% | -4% | 74.1% (active)
11 | C1=C(C2=C[P+](c3ccccc3)(c3ccccc3)C=C(c3ccccc3)O2)OC(c2ccccc2)=C[P+]1(c1ccccc1)c1ccccc1 | 7% | 15% | -10.1% | 4% | 8% | -7.05% | 5% | 15% | -5.35% | 5% | 2% | 71% (active) | 11% | 66% | 6.8% | 9% | 6% | 18.3%
12 | CCN(CC)CCNc1ccc(OC)c2cccnc12 | 15% | 30% | 99.3% (active) | 1% | 9% | 99.4% (active) | 8% | 16% | 99.3% (active) | 5% | -2% | 98% (active) | 10% | 16% | 99.5% (active) | 17% | 25% | 98.8% (active)
13 | COc1cc(OC)c(C/C=C/c2ccccc2)cc1O | 27% | 73% (active) | 10.2% | 21% | 71% (active) | -15.6% | 20% | 75% (active) | 16.3% | 16% | 49% | 19.6% | 29% | 86% (active) | -27.8% | 30% | 93% (active) | 89.3% (active)
14 | Cc1cc(C2c3ccccc3-c3ccccc32)cc(C)c1O | 9% | 7% | 98.3% (active) | 4% | 5% | 98.6% (active) | 4% | 8% | 98.8% (active) | -1% | -9% | 97.3% (active) | -1% | 8% | 97.2% (active) | 7% | 18% | 98.5% (active)
15 | CCOc1ccc(N=Nc2c(C)nn(C(=S)SC)c2OCC)cc1 | 10% | 54% | 99.3% (active) | -7% | 61% | 99.7% (active) | 4% | 74% (active) | 99.2% (active) | -13% | 27% | 99.5% (active) | -17% | 72% (active) | 99.3% (active) | -24% | 73% (active) | 99.5% (active)
16 | O=C(Cl)C(c1ccccc1)(c1ccccc1)c1ccccc1 | -3% | 98% (active) | 98.2% (active) | 14% | 97% (active) | 95.1% (active) | -10% | 98% (active) | 97.8% (active) | 18% | 98% (active) | 92% (active) | 10% | 98% (active) | 94.7% (active) | -8% | 99% (active) | 96.3% (active)
17 | O=C(C=P(c1ccccc1)(c1ccccc1)c1ccccc1)c1ccc(Cl)cc1 | 5% | 98% (active) | 98.8% (active) | 12% | 99% (active) | 99.2% (active) | 19% | 99% (active) | 99% (active) | -10% | 98% (active) | 98.7% (active) | 16% | 99% (active) | 98.5% (active) | -16% | 99% (active) | 99% (active)
18 | CCOC(=O)c1[nH]n(-c2ccccc2)c(=O)c1/C=N/C(=S)N=Nc1c(O)[nH]c2ccccc12 | -9% | -9% | -2.3% | -21% | -17% | -23.4% | -7% | -4% | -22.6% | -18% | -20% | 28.1% | -13% | 2% | -15.8% | -1% | -2% | -35.7%
19 | CCC(C)CNCCCCCNc1cc(OC)cc2cccnc12 (stereo not drawn) | 37% | 67% | 45.5% | 35% | 62% | 43.9% | 38% | 87% (active) | 66.5% | 47% | 57% | 48.2% | 39% | 75% (active) | 90.3% (active) | 29% | 53% | 70.3% (active)
20 | CCOC(=O)/C(C#N)=C\c1ccc(N(CCC(=O)O)CCC(=O)O)c(I)c1 | 1% | 77% (active) | -6.7% | -4% | 77% (active) | 33.5% | 3% | 37% | -5.3% | -7% | 77% (active) | 53.8% | 35% | 93% (active) | -13.1% | 10% | 77% (active) | -6.35%
21 | CSC(=S)N/N=C(\C)c1ccc[nH]1 | -2% | 96% (active) | 83.8% (active) | 0% | 96% (active) | 90.8% (active) | 13% | 96% (active) | 79.7% (active) | -13% | 92% (active) | 72.6% (active) | 0% | 97% (active) | 90.2% (active) | 2% | 77% (active) | 85.7% (active)
22 | CC(=O)N1OC2(C)c3ccccc3C1(C)c1ccccc12 | 99% (active) | 94% (active) | 99.2% (active) | 99% (active) | 97% (active) | 99.4% (active) | 99% (active) | 96% (active) | 97.9% (active) | 98% (active) | 95% (active) | 99.2% (active) | 99% (active) | 96% (active) | 99.4% (active) | 99% (active) | 95% (active) | 99.1% (active)
23 | O=c1ccc2nc3ccccc3sc-2c1 | -13% | 98% (active) | 95.4% (active) | 22% | 98% (active) | 8.1% | 5% | 98% (active) | 76.8% (active) | -6% | 98% (active) | 49.8% | 7% | 98% (active) | 92.1% (active) | 4% | 98% (active) | 95.5% (active)
24 | COc1cc2c(cc1OC)C(C)N(C)c1c-2c(OC(C)=O)cc2cc(OC)c(OC)cc12 (stereo not drawn) | 2% | 52% | 82.5% (active) | -4% | 64% | 87.4% (active) | -4% | 67% | 64.2% | -8% | 49% | 19.6% | -4% | 72% (active) | 42.2% | -3% | 54% | 70.5% (active)
25 | COc1cccc2c1C(=O)c1c(O)c3c(c(O)c1C2=O)CC(O)(C(C)=O)CC3OC1CC(N/C(C)=C/C(C)=O)C(O)C(C)O1 (stereo not drawn) | 91% (active) | 95% (active) | 88.5% (active) | 65% | 98% (active) | 90% (active) | 45% | 98% (active) | 88.9% (active) | 60% | 98% (active) | 88.4% (active) | 69% | 98% (active) | 85.8% (active) | 79% (active) | 97% (active) | 88.4% (active)
26 | Cc1c2[nH]c3ccc(Br)cc3c2c(C)c2[nH]ccc(=O)c12 | -5% | 72% (active) | 98.9% (active) | -8% | 59% | 98.7% (active) | -17% | 28% | 99% (active) | -26% | 57% | 97% (active) | 2% | 81% (active) | 98.3% (active) | -11% | 96% (active) | 96.8% (active)
